Results: PubChem BioAssay (NCI)
The panel holds about 83,000 compounds, 20% with a hit somewhere; the sample as a whole holds those more often.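 Negative percent growth values reflect cell death: -40 means 40% of the cells present at the start died, and -100 means all died.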 Unmarked numbers belong to inactive results. The source made the active and inactive calls. How the source made its calls: active means growth percent below 10; inactive means the rest.

What was measured:
Assay in all cases: NCI-60 one-dose screen, 48 h (100 = growth as untreated, 0 = no growth, -100 = all killed)
Settings in all cases: 10 µM unless noted
DU-145 prostate = tested on: DU-145 prostate
K-562 leukemia = tested on: K-562 leukemia
MALME-3M melanoma = tested on: MALME-3M melanoma
MDA-MB-231 breast = tested on: MDA-MB-231 breast
RXF 393 renal = tested on: RXF 393 renal
SF-268 CNS = tested on: SF-268 CNS
SF-295 CNS = tested on: SF-295 CNS
SF-539 CNS = tested on: SF-539 CNS
UACC-257 melanoma = tested on: UACC-257 melanoma
M14 melanoma = tested on: M14 melanoma

Row | SMILES | growth (DU-145 prostate) | growth (K-562 leukemia) | growth (MALME-3M melanoma) | growth (MDA-MB-231 breast) | growth (RXF 393 renal) | growth (SF-268 CNS) | growth (SF-295 CNS) | growth (SF-539 CNS) | growth (UACC-257 melanoma) | growth (M14 melanoma)
1 | O=C1c2cccc3cccc(c23)C(=O)N1N1C(=O)c2cccc3c(N4CCOCC4)ccc(c23)C1=O | 110% | 102% | 78.8% | 76.3% | 93.4% | 96.2% | 90.7% | 101% | 96.7% | 90%
2 | CCc1n(Cc2ccc3ccccc3c2)cc[n+]1Cc1ccc2ccccc2c1 | 23.8% | 8.91% (active) | -21.9% (active) | -18.9% (active) | 1.07% (active) | 12.5% | 6.3% (active) | 12.6% | -38.2% (active) | -9.48% (active)
3 | O=C(NNc1nccc(Nc2ccc(S(=O)(=O)Nc3ccncc3)cc2)n1)c1ccccc1 | 105% | 107% | 103% | 90.9% | 109% | 95.3% | 104% | 115% | 107% | 91.9%
4 | CCOC(=O)c1nc(Nc2ccc(NC(=O)Nc3ccc(F)cc3)cc2)c2ccccc2n1 | 108% | 102% | 92.6% | 95.9% | 93.2% | 98.3% | 99.8% | 99.9% | 103% | 97%
5 | CCN1C(=O)N(CC)C2C1NN=c1s/c(=C\c3ccc(Cl)cc3Cl)c(=O)n12 (stereo not given) | 6% (active) | -83.7% (active) | 50.4% | 12.4% | 61.1% | 42.3% | 12.8% | -12.6% (active) | 68.6% | 13.8%
6 | Clc1ccc2c(c1)N(c1ncnc3ccc(-c4cnc5[nH]ncc5c4)cc13)CC2 | 22.4% | 51.1% | 40.2% | 27.3% | -10.5% (active) | 35.1% | 23.1% | 24.9% | 44.3% | 43.4%
7 | O=C1c2c(c3c4ccc(Br)cc4oc3c3[nH]c4ccccc4c23)C(=O)N1O | 38.4% | 30.4% | 1.92% (active) | 80.1% | 31.7% | 13.9% | 34.4% | 7.26% (active) | 83.6% | 30.9%
8 | CCn1c(SCC(=O)c2ccc(Br)cc2)nnc1-c1ccncc1 | 103% | 91.5% | 105% | 106% | 113% | 96.5% | 101% | 99.3% | 107% | 108%
9 | O=C(O)c1ccc(-n2cc(/C=N/Nc3ccc(F)cc3)c(-c3cc4ccccc4oc3=O)n2)cc1 | 91.2% | 11.6% | 79.8% | 83.7% | 113% | 76.8% | 72.1% | 85.9% | 107% | 47.3%
10 | CCOC(=O)C#Cc1c(C(=O)OCC)nnn1[C@@H]1O[C@H](CO)[C@H]2OC3(CCCCC3)O[C@H]21 | 52.1% | 5.02% (active) | 55.1% | 95.6% | 9.92% (active) | 94.6% | 101% | 81.1% | 46.8% | 59.4%
11 | CCn1c(=S)sc2c(Nc3ccc(F)cc3)nc(-c3cccnc3)nc21 | 77.5% | 77.1% | 83.9% | 75% | 78.6% | 56.4% | 50.6% | 41.5% | 78.9% | 74.1%
12 | CC1=C(Nc2ccc(N3CCN(C)CC3)cc2)C(=O)c2cncnc2C1=O | 81% | 9.68% (active) | 131% | -10.1% (active) | 118% | 102% | 103% | 94.5% | 65.6% | 105%
13 | CC(C)=CCC[C@](C)(O)[C@H]1CC[C@]2(C)[C@@H]1CC[C@@H]1[C@@]3(C)Cc4nccnc4C(C)(C)[C@@H]3CC[C@]12C | 70.9% | 63.2% | 66.4% | 74.4% | 94.3% | 86.5% | 95.2% | 76.3% | 75.7% | 71.4%
14 | CN([O-])c1nc(N(C)[O-])nc(N2CCOCC2)n1.CN([O-])c1nc(N(C)[OH2+])nc(N2CCOCC2)n1.[Fe+3] | 63.1% [100 µM] | 16.7% [100 µM] | 118% [100 µM] | 110% [100 µM] | 75.5% [100 µM] | -14.2% [100 µM] (active) | 10.3% [100 µM] | 108% [100 µM] | 96.2% [100 µM] | 91.7% [100 µM]
15 | COC(=O)c1c2c(c(C)[n+]([O-])c1C)C(=O)C=C(NCc1ccc(OC)cc1)C2=O | -83.7% (active) | 0.821% (active) | -97.4% (active) | -6.3% (active) | -32.7% (active) | -22.4% (active) | -62.5% (active) | -80.7% (active) | -77% (active) | -84.6% (active)
16 | O=C(COc1ccc(-c2nc3ccccc3[nH]2)cc1)N=Nc1c(O)[nH]c2ccc(Cl)cc12 | 91.9% | 2.09% (active) | 93.3% | 84.6% | 88.2% | 99.3% | 91.2% | 93.3% | 104% | 87%
17 | O=C1/C(=C/c2ccc(-c3ccc(Br)cc3)o2)SC(=S)N1CCc1ccc(O)cc1 | 15.7% | 3.25% (active) | 73.5% | 82.9% | 80.5% | 44.4% | 100% | 86.5% | 77.4% | 50.9%
18 | CN1C(=O)/C(=C/c2cn(-c3ccccc3)nc2-c2ccccc2)SC1=S | 105% | 92.6% | 114% | 92.8% | 110% | 104% | 89.6% | 99.5% | 106% | 103%
19 | O=C1NCCC12CCN(c1c(Cl)cncc1-c1ccc(O)cc1)CC2 | 108% | 97.9% | 117% | 102% | 87.9% | 82.5% | 101% | 83.7% | 86.7% | 114%
20 | CC(C)(C)n1cc(-c2ccnc(NCCNS(=O)(=O)c3cccc4ccccc34)c2)c(-c2cccc(F)c2)n1 | 4.18% (active) | -30% (active) | -73.1% (active) | -8.01% (active) | -52.3% (active) | 29.5% | -68.7% (active) | -74.8% (active) | -8.81% (active) | -19% (active)
21 | O=C(CSc1nc(-c2ccccc2)[nH]c1S(=O)(=O)c1ccccc1)NC1CC1 | 112% | 87.4% | 103% | 90.1% | 4.36% (active) | 102% | 36.3% | 103% | 87.4% | 96.4%
22 | O=C1CNC(c2ccccc2)C(c2ccccc2)N1 (stereo not given) | 102% | 120% | 86.9% | 100% | 98.3% | 110% | 109% | 100% | 102% | 97.4%
23 | CCOC(=O)c1cc(-c2ccc([N+](=O)[O-])cc2)n(-c2ccc(C(=O)O)c(O)c2)c1C | 88.6% | 45.1% | 80.6% | 80.7% | 39% | 85.8% | 69.8% | 85.4% | 46.2% | 90%
24 | CCN(CC)CCNC(=O)c1cn2ncnc(Oc3ccc(NC(=O)Nc4ccc(Cl)c(C(F)(F)F)c4)c(F)c3)c2c1C | 8.01% (active) | -23% (active) | -89.7% (active) | -82.5% (active) | -44.9% (active) | 43.1% | -52.8% (active) | -79.8% (active) | -57.4% (active) | -83.2% (active)
25 | COc1cnc2c(c1)C(=O)c1c-2n(CCCNCCO)c(=O)c2ccncc12 | 3.45% (active) | 5.84% (active) | -30.4% (active) | 6.98% (active) | -11.1% (active) | 14.8% | 6.34% (active) | -15.2% (active) | -19.3% (active) | -1.26% (active)
26 | COC(=O)CCC(=O)C(=O)OC | 10.6% [10 mM] | 7.9% [10 mM] (active) | 42.4% [10 mM] | 35.5% [10 mM] | -8.87% [10 mM] (active) | -10.3% [10 mM] (active) | 30.2% [10 mM] | 4.1% [10 mM] (active) | -15.1% [10 mM] (active) | 7.27% [10 mM] (active)
27 | COc1cc(OC)c2sc(-c3ccc(-n4cncc4-c4ccc(OC)c(OC)c4)cc3)nc2c1 | -4.76% (active) | 65.5% | 73.1% | 68% | 12.1% | 60.5% | 48.8% | 66.5% | 71.5% | 67.6%
